Many of the other results were omitted from the sample, so hits are more common in it than they were.
p53 reactivator: restores transcriptional activity of mutant p53; H1299 p53-A138V BP100-luciferase reporter, luminescence, 24 h; Potency, µM (series often up to 92.2 µM), inactives show at the top dose activity change, positive = activation, actives largely listed as activators; AID 504706; 320,000 tested, 0.063% active; further: % of control where 0% means no effect; nearly all actives have a fitted effect of over 45% in size
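H1299 (p53-null), stable ts p53-A138V + BP100-Luc; 1000 cells/well, Opti-MEM/10% FBS; cpd 4 pt, 1:5; 24 h, 37 deg C, 5% CO2; detection reagent 10 min RT; luminescence.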
USP2a inh: USP2a (human) protease inhibition. USP2 core, Ub-CHOP2 coupled fluorogenic reporter, 485/531. Potency, µM (doses to about 38.3 µM), for the others: top-dose activity change, negative = inhibition, actives largely listed as inhibitors. 330,000 tested, 0.01% active;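 further: plate controls were DMSO wells for no effect and full inhibition by NEM control for full effect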
Target sequence (O75604 whole entry, looked up): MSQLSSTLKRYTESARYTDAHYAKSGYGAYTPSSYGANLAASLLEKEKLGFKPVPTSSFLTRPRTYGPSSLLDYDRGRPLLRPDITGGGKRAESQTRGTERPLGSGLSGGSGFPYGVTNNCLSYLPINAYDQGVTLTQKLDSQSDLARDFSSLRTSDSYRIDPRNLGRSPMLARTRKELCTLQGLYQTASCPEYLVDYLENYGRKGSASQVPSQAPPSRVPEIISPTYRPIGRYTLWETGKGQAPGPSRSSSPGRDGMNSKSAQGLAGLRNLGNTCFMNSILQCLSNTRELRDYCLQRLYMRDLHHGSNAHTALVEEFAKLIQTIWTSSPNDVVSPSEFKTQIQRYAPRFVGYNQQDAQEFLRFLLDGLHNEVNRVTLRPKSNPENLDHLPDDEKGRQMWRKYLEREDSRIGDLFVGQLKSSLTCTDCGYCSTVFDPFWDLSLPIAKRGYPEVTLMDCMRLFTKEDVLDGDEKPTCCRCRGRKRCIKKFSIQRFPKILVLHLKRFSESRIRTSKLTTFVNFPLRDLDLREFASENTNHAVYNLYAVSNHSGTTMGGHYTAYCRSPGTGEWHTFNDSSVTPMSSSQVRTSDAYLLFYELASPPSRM
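Cell-free coupled assay: 10nM USP2 core preincubated 30min RT with compound in Tris-HCl pH 8.0/CaCl2/CHAPS buffer, then 25nM Ub-CHOP2 and 25nM reporter substrate; fluorescence (Ex 485/Em 531) read after 60min RT, normalized to NEM inhibition, concentration-response curves fitted.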
Integrin act MD: activates integrin-mediated alleviation for muscular dystrophy; alpha7betagal myoblasts, beta-gal FDG fluorescence, 48 h; Potency, µM (highest dose often 38.3 µM), for inactives: top-dose activation, usual class: activators; 350,000 tested, 0.064% active;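 further: 100% = response of the positive control SU9516; nearly all actives have a fitted effect of over 60% in size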
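Alpha7betagal+/- myoblasts (passage 13) were plated 16-24 hr, then exposed to compounds (1:260 dilution of DMSO stock) for 48 hours at 37C. After MPER lysis, β-galactosidase reporter activity was read as FDG fluorescence (ex 480/em 540) after 30 minutes.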
MmCpn inh: blocks the Methanococcus maripaludis chaperonin Mm-Cpn | 330,000 tested, 0.031% active | purified Mm-Cpn ATPase, ADP Transcreener TR-FRET | AID 504842 | Potency, µM (top dose mostly 76.9 µM), inactives show at the top dose activity, negative = inhibition, actives largely listed as inhibitors; further: on the % scale 0 is the no-effect control and ±100 the full control effect; nearly all actives have a fitted effect of over 80% in size
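Quantitative HTS used 25 nM Mm-CPN and 10 uM ATP in magnesium/KCl Tris buffer, pH 7.4, with 1 mM DTT. Hydrolysis ran 30 min at 37°C; ADP was read by HTRF.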
Eya2 inh: Eya2 (human) phosphatase inhibition; O00167; recombinant Eya2, OMFP fluorescence dephosphorylation (OMFP is methylfluorescein phosphate); Potency, µM (series often up to 76.9 µM), without a hit: top-dose activity, negative = inhibition, most hits filed as inhibitors; 330,000 tested, 0.006% active; further: on the % scale 0 is the no-effect control and ±100 the full control effect
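Eya2 protein (added as 0.2 uM solution) was preincubated with compound for 10 min at ambient temperature in 50 mM HEPES pH 7.5, 50 mM NaCl, 5 uM MgCl2, 0.05% BSA, 1 mM DTT. OMFP (added at 50 uM) then reacted 10 min; fluorescence read at 485/525 nm.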
ClpP mod: qHTS Assay for Activators of ClpP. ATP-dependent Clp protease proteolytic subunit (Bacillus subtilis (strain 168)), P80244. purified B. subtilis ClpP, FRET peptide cleavage, 20 min. Potency, µM (highest dose often 57.5 µM), for inactives: top-dose activity change, negative = active. 340,000 tested, 1.9% active. AID 651965, 2013; active means well fitted falling curve with a large enough effect; inconclusive means small, poorly fitted or top-dose-only effect; inactive means no such curve, though single readings can be large or run the other way; further: the source files actives as falling curves though it sought activators and does not explain the sign; nearly all actives have a fitted effect of over 65% in size
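ClpP 10 microg/mL final, pH 8 Tris/KCl buffer with BSA, glycerol, Tween-20; compound pinned in; FRET-FV substrate; RT 20 min; Ex320/Em430; ΔFRET vs ADEP 5.8 microM, DMSO, no enzyme.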
Numbers without * were called inactive; ? = inconclusive; · = not tested or not shown; [ ] = dose if it differs, or a comment. Unless noted, the call rests on the fitted dose curve; in most records, active means well fitted curve in the direction sought with a large enough effect; inconclusive means small, poorly fitted or top-dose-only effect, or another doubt; inactive means no such curve, though single readings can be large; an effect the other way counts as inactive or inconclusive. Potency means the concentration at half of the fitted maximal effect.

SMILES	p53 reactivator	USP2a inh	Integrin act MD	MmCpn inh	Eya2 inh	ClpP mod
CCn1c2ccccc2c2cc(/C=N/NC(=O)c3ccccc3)ccc21	0%	-1%	-18%	-6%	4%	22µM*
Cc1cccn2c(=O)c3cc(C(=O)NCCN4CCOCC4)c(=N)n(CCc4ccccc4)c3nc12	-2%	3%	-26%	-3%	14%	3.2µM*
c1cnc2[nH]ccc2c1	·	·	·	·	·	-7%
COc1cc(C(=O)N(Cc2cccnc2)Cc2cc3cc4c(cc3[nH]c2=O)OCCO4)cc(OC)c1OC	-7%	-5%	5%	0%	-19%	28µM*
Cc1cccn2c(=O)c3cc(C#N)c(=N)n(Cc4cccnc4)c3nc12	·	·	4%	·	·	-5%
C=CCn1c(-c2ccoc2)n[nH]c1=S	-2%	0%	0%	-9%	11%	32µM*
O=C(Nc1ccncc1)c1ccc2ccccc2c1	9%	4%	12%	0%	11%	22µM*
CCN1CCc2c(sc(N)c2C(N)=O)C1	0%	7%	11%	1%	-2%	14µM*
COc1ccc(S(=O)(=O)Nc2cc3c(cc2NCc2ccccc2)n(C)c(=O)n3C)cc1	·	·	·	·	·	4%
Cc1cc(/C=C2\C(=N)N3N=C(C(C)C)SC3=NC2=O)c(C)n1Cc1ccccc1	-2%	0%	23%	-6%	-1%	·
COC(=O)c1[nH]c2cccc(OC)c2c1NC(=O)CN(C)CC1OCCO1	-12%	3%	28%	-3%	-16%	32µM*
CC(C)Cc1nc(NCCN2CCOCC2)c(C#N)c2c1COC(C)(C)C2	-4%	-1%	1%	-3%[15.4 µM]	13%	-17%
COc1ccc(-c2ccc(OC)c([C@H]3[C@H]4C=CC[C@@H](C)[C@@H]4C(=O)N3Cc3ccccc3)c2)cc1C	8%	9%	-30%	2%	-5%	-6%
CCCCOc1ccc(CC(=O)N(C)OC)cc1	·	·	·	·	·	1%
O=Cc1ccc2[nH]ccc2c1	·	·	·	·	·	0%
COCCSc1ncnc2c1oc1nc3c(cc12)COC(C)(C)C3	10%	0%	-20%	-4%	-10%	-7%
COC(=O)[C@H](C)NC(=O)Nc1ccccc1C(F)(F)F	-2%	0%	20%	3%	0%	1%
COc1ccc2c(c1OC)C(=O)N1c3ccccc3C(=O)N(Cc3ccco3)C21 (centres undefined)	·	·	·	·	·	-4%
COc1cccc(-c2cc(=O)[nH][nH]2)c1	-14%	-5%	9%	0%	-16%	·
CC(C)CNC(=O)c1c(N)n(/N=C/c2cccnc2)c2nc3ccccc3nc12	1%	1%	·	-1%	-7%	·
Cc1sc(NC(=O)CS(=O)(=O)c2ccccc2)c(C(N)=O)c1C	20%	0%	-2%	0%	-17%	28µM*
COc1ccc(N(C)S(=O)(=O)c2cccc(C(=O)Nc3nc4ccccc4[nH]3)c2)cc1	-4%	7%	0%	-5%	-2%	28µM*
CC(C)(C)C(=O)Nc1cc2nn(-c3ccccc3)nc2cc1Cl	-4%	-5%	?	1%	-16%	28µM*
O=c1cc(-c2ccccc2)nc2nc(-c3ccccc3)[nH]n12	32µM*	3%	12%	1%	-3%	-14%
CC1CN(C(=O)COC(=O)c2cnc(Cl)c(Cl)c2)CC(C)O1 (centres undefined)	9%	1%	16%	0%	-18%	32µM*
SMILES	p53 reactivator	USP2a inh	Integrin act MD	MmCpn inh	Eya2 inh	ClpP mod
Cc1ccc(N(Cc2cc3cc(C)ccc3[nH]c2=O)S(=O)(=O)c2ccccc2)cc1	7%	2%	7%	0%	6%	28µM*
COc1ccc(Oc2coc3cc(OC(=O)/C=C/c4ccc(F)cc4)ccc3c2=O)cc1	7%	1%	1%	-4%	-2%	0%
COc1ccc(OC)c(-n2c(N)c(C(=O)NCC3CCCO3)c3nc4ccccc4nc32)c1 (centres undefined)	-4%	5%	-25%	-4%	6%	18µM*
CCc1ccc(S(=O)(=O)NCCc2csc3nc(-c4ccccc4)nn23)s1	·	·	·	·	·	-2%
O=c1ccc(/C=C/c2ccccc2)nn1Cc1ccc(Cl)cc1Cl	0%	1%	22%	-10%	-18%	28µM*
COCCCNC(=O)c1c(N)n(/N=C/c2cccnc2)c2nc3ccccc3nc12	-10%	4%	4%	1%	-5%	3%
Cc1ccc(C(=O)CC(Nc2ccc(F)cc2)c2ccccc2)cc1 (centres undefined)	18µM*	-1%	3%	-1%	-3%	3%
CCOC(=O)N1CCC(NC(=O)c2cnn(-c3ccc(F)cc3)c2-n2cccc2)CC1	·	·	·	·	·	1%
O=C(Cn1cc(C(=O)c2ccccc2)c(=O)c2cc3c(cc21)OCCO3)Nc1ccc(F)c(F)c1	·	·	·	·	·	-3%
Cn1c(=O)c2c(c3ccccc31)OC(=O)CC2c1cccnc1 (centres undefined)	0%	3%	-7%	?	6%	-15%
O=C(Cc1c(O)c2ccccc2[nH]c1=O)NC1CCCCCCC1	-2%	1%	-15%	0%	20%[15.4 µM]	32µM*
O=C(COC(=O)C12CC3CC(CC(O)(C3)C1)C2)NCCc1ccc(Cl)cc1	-2%	0%	11%	-1%	3%	-4%
CCN1CCN(c2oc(-c3ccc(COc4ccc(C)cc4)o3)nc2C#N)CC1	·	·	·	·	·	32µM*
Cc1ccc(Cl)cc1NC(=O)Cn1c(=O)n(Cc2ccc(C(=O)NCc3ccc4c(c3)OCO4)cc2)c(=O)c2ccccc21	·	·	·	·	·	11µM*
O=C(Nc1ccc2c(c1)C(=O)N(c1ccccc1)C2=O)c1cccs1	3%	4%	2%	-1%	-2%	4%
COc1ccc(C2N(Cc3ccccc3)CC(=O)N2/N=C(\C)c2ccccc2)cc1 (centres undefined)	21%	1%	15%	-2%	-8%	16µM*
CCOc1ccc(NC(=O)CCC(=O)O)cc1	-3%	3%	-10%	0%	-23%	0%
Nc1c(C(=O)Nc2ccccc2Br)sc2nc(-c3cccs3)ccc12	·	·	·	·	·	32µM*
CCOC(=O)c1ccccc1S(=O)(=O)N1CCN(c2nc(-c3cccs3)nc3ccccc23)CC1	·	·	·	·	·	4%
COc1ccc(-n2c(N)c(C(=O)NCc3ccco3)c3nc4ccccc4nc32)cc1	-5%	0%	-29%	-3%	-17%	32µM*
Cc1ccc(-c2cc(C(=O)N3CC(C)OC(C)C3)c3ccccc3n2)o1 (centres undefined)	24%	-2%	0%	-7%	-14%	14µM*
O=C(CN1C(=O)NC2(CCCC2)C1=O)NCCN1C(=O)S/C(=C\c2ccccc2F)C1=O	0%	0%	-24%	1%	0%	32µM*

Screening data: PubChem, National Center for Advancing Translational Sciences (NCATS)
